Most compounds without a hit are left out; they make up all but 2.6% or so of the library.
AmpC nodet inh: AmpC beta-lactamase inhibition, detergent-free assay; Potency, µM (titrated, usually from 28.7 µM); AmpC nitrocefin hydrolysis, absorbance 480 nm, no detergent; AID 585; P00811; 1.8% of 71,000 active
Target sequence (P00811 whole entry, looked up): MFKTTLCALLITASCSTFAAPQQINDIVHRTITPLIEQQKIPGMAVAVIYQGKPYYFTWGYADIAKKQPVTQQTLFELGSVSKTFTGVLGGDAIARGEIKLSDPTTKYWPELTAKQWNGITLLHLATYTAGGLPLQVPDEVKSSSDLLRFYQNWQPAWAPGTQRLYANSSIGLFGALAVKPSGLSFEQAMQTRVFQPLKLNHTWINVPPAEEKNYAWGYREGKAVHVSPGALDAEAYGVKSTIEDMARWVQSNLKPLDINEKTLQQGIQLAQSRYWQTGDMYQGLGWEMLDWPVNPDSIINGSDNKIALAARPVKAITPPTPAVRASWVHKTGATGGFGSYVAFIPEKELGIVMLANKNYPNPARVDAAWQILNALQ
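AmpC in 20 mM phosphate buffer pH 7.0 was preincubated 15 min at room temperature with compounds. Nitrocefin (800 uM stock) was then added and hydrolysis followed at 480 nm every 20 s for 4 min.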
Prx2 Sm inh: inhibitors of Schistosoma mansoni peroxiredoxin 2; AID 448; Potency, µM; 0.07% of 65,000 active; S. mansoni Prx2 activity coupled to TGR/GSH (TGR is thioredoxin glutathione reductase), NADPH fluorescence loss, qHTS
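Prx2 activity was followed as the loss of NADPH fluorescence (ex 365/em 450 nm), read every 30 sec for 8 min after H2O2 start. The enzyme mix (50 nM Prx2, 25 nM TGR, GSH, NADPH; pH 7.4 phosphate buffer) was incubated with compound for 15 min at room temperature first.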
LT uptake inh: inhibitors of anthrax lethal toxin internalization. Cells, anthrax lethal toxin internalization, FRET ratio (460/530). Potency, µM (series often up to 40 µM), most hits filed as inhibitors. 0.67% of 70,000 active. AID 912; further: nearly all actives have a fitted effect of over 50% in size
AmpC det inh: inhibitors of E. coli AmpC beta-lactamase with detergent. P00811. purified AmpC, nitrocefin hydrolysis with detergent. Potency, µM (titrated, usually from 28.7 µM). 0.09% of 71,000 active. AID 584; active means well fitted curve in the direction sought with a large enough effect; inconclusive means small, poorly fitted or top-dose-only effect
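E. coli AmpC (5.3 nM) in 20 mM phosphate pH 7.0 with 0.01% Triton X-100, preincubated 15 min RT with compound; nitrocefin (2 uL of 800 uM stock) hydrolysis followed by 480 nm absorbance every 20 s over 4 min.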
Large screens that a line does not name were inactive; ! = a repeat was not active; [ ] = dose if it differs, or a comment. Unless noted, the call rests on the fitted dose curve.

C[N+](C)(C)CC(=O)N/N=C\c1c(O)ccc2ccccc12	LT uptake inh inconclusive
CSc1nc(-c2ccco2)nn1C(=O)c1ccco1	AmpC nodet inh 2.5µM[single pt active]
COC(=O)C1CC1C(NC(=O)[C@@H]1CCCN1)c1ccccc1 (stereo not given in full)	LT uptake inh inconclusive
CCC(=O)c1ccc(OCC(O)CN2CCOCC2)cc1 (stereo not given)	none
CCOc1ccccc1N1CSC2=C(C#N)C(c3c(OC)ccc4ccccc34)CC(=O)N2C1 (stereo not given)	AmpC nodet inh 2.5µM[single pt active], LT uptake inh inconclusive
Cn1c(Cn2c(=O)sc3ccccc32)nnc1SCC(=O)N1CCCCCC1	AmpC nodet inh 4µM[single pt active], LT uptake inh inconclusive
COc1cccc(C2CC(c3ccccc3C)n3nc(N)nc3N2)c1 (stereo not given)	AmpC nodet inh 4µM[single pt active]
CC12C=C(/C=C/C=C/c3ccccc3)C(C)(C1)C(/C=C/c1ccccc1)CC2=O (stereo not given)	none (no result: AmpC nodet inh, Prx2 Sm inh, AmpC det inh)
C[C@@H](CCC(=O)O)C(=O)O	none
COc1ccc(C2=NOC(C(=O)Nc3ccc(C)cc3)C2)cc1OC (stereo not given)	none
O=C(NCCC1=CCCCC1)C1CCN(S(=O)(=O)c2cccs2)CC1	none
CCOC(=O)Cc1csc(NC(=O)c2c(-c3ccccc3)noc2C)n1	none (no result: Prx2 Sm inh)
COc1ccc(CNC(=O)c2nnn(Cc3ccc(OC)cc3)c2N)cc1	AmpC nodet inh 2.5µM[single pt active]
COc1ccc(C#CC2C=CC(OC(C)=O)C(COC(C)=O)O2)cc1 (stereo not given)	none (no result: AmpC nodet inh, Prx2 Sm inh, AmpC det inh)
CCCN1C(=O)c2cc(C(=O)NC3CCCC3)ccc2C1O (stereo not given)	AmpC nodet inh 4µM[single pt active]
O=C(NCc1ccc2c(c1)OCO2)c1ccc2c(=O)n(C3CCCC3)c(=O)[nH]c2c1	AmpC nodet inh 7.9µM, LT uptake inh inconclusive
CCOC(=O)C1CCCN(c2c(NCCCN(C)Cc3ccccc3)c(=O)c2=O)C1 (stereo not given)	none
COC(=O)c1ccccc1NC(=O)N1CCN(C/C=C/c2ccccc2)CC1	none
CCOc1ccc2[nH]c(C)c(CN3CCN(CC)CC3)c(=O)c2c1	none
N=C(N)c1ccc(OCCCCCOc2ccc(C(=N)N)cc2)cc1 (tested in a mixture with another compound)	AmpC nodet inh inconclusive
COc1cccc2cc3c(=O)n(-c4ccccc4)nc-3oc12	AmpC nodet inh 3.2µM[single pt active]
CC1(C)CC(N=C=O)CC(C)(CN=C=O)C1 (stereo not given)	LT uptake inh inconclusive (no result: Prx2 Sm inh)
O=C(CSc1nnc(-c2ccccc2F)o1)OCc1ccccc1	none
COc1cccc(-c2nc(CS(=O)CC(=O)NCc3ccccc3)c(C)o2)c1 (stereo not given)	AmpC nodet inh 4µM[single pt active]
COc1ccc(Cn2c(=O)[nH]c3cc(C(=O)NCCCN4CCCCC4)ccc3c2=O)cc1	none
CC(C)COC(=O)c1ccccc1C(=O)OCC(C)C	LT uptake inh inconclusive (no result: Prx2 Sm inh)
CCOC(=O)N1CCN(c2c(NCCN(C)Cc3ccccc3)c(=O)c2=O)CC1	AmpC nodet inh 4µM[single pt active]
CCc1ccc(C2CC(=O)N3CN(c4ccccc4)CSC3=C2C#N)cc1 (stereo not given)	AmpC nodet inh 20µM[single pt active]
CCCSc1nnc(Cn2c(=O)sc3ccccc32)n1C	AmpC nodet inh 4µM[single pt active]
CC(=O)OC(C)(C)N=Nc1ccc(Br)cc1	none
O=C(Nc1ccc(F)cc1F)N1CCN(C/C=C/c2ccccc2)CC1	AmpC nodet inh 4µM[single pt active]
COc1cc(C(=O)N(CCc2ccccc2)C2CC3CCC(C2)N3C)cc(OC)c1OC (stereo not given)	none
CCSC1(SCC)N=C(N)C2(C#N)C(c3ccccc3)NC3=C(CCC3)C12C#N (stereo not given)	LT uptake inh inconclusive
COc1ccc(N2C(=O)CC(Sc3ncn[nH]3)C2=O)c(OC)c1 (stereo not given)	LT uptake inh 13µM (no result: Prx2 Sm inh)
COc1ccccc1NC(=O)N1CCN(c2ccc3nncn3n2)CC1	AmpC nodet inh 4µM[single pt active]
COc1ccc(CC[N@+]2(C)COc3cc4oc(=O)cc(C)c4cc3C2)cc1OC	none
CSc1nnc(Cn2c(=O)sc3ccccc32)n1C	AmpC nodet inh 4µM[single pt active]
CC(C)(C)c1ccccc1OCC(=O)Nc1ncn[nH]1	LT uptake inh inconclusive
CC1(C(=O)NCCCNc2ncc(C(F)(F)F)cc2Cl)C=CC2(CCCCC2)N1C(=O)c1ccccc1 (stereo not given)	LT uptake inh 25µM (no result: Prx2 Sm inh)
CO/N=C(\C(=O)N[C@@H]1C(=O)N2C(C(=O)O)=C(COC(C)=O)CS[C@@H]12)c1csc(N)n1	AmpC nodet inh 1.3µM!, AmpC det inh 1.3µM
O=C(C1CCN(S(=O)(=O)c2cccc3cccnc23)CC1)N1CCCC1	none
CC1CCN(c2nc3c(c(=O)[nH]c(=O)n3C)n2Cc2ccccc2)CC1	none
CCCN(CCC)c1c([N+](=O)[O-])cc(C(F)(F)F)cc1[N+](=O)[O-]	LT uptake inh 5µM (no result: Prx2 Sm inh)
O=C(CCCCCN1C(=O)C2C3C=CC(C3)C2C1=O)Nc1nccs1 (stereo not given)	AmpC nodet inh 2µM[single pt active]
COc1ccccc1-c1cc(C(F)(F)F)nc(S(=O)(=O)CCCC(=O)N2CCOCC2)n1	LT uptake inh 1.6µM
CN(C)c1ccc(CNC(=O)[C@@]2(C)C=C[C@@H](Cc3ccccc3)N2C)cc1	none (no result: Prx2 Sm inh)
CCOC(=O)CSc1nnc(Cn2c(=O)sc3ccccc32)n1C	none
O=C(CCN1C(=O)C2C3C=CC(C3)C2C1=O)Nc1nccs1 (stereo not given)	none
Cc1ccc2c(c1)NC(=O)C(CC(=O)NCCN(C)C)O2 (stereo not given)	AmpC nodet inh 3.2µM[single pt active]
COc1cc2c(=O)n(Cc3ccco3)c(=O)n(CC(=O)c3ccc(Br)cc3)c2cc1OC	none
COc1cccc([C@H]2Oc3ccc(OC)cc3/C(=N\O[C@@H]3O[C@H](COC(C)=O)[C@H](OC(C)=O)[C@H](OC(C)=O)[C@H]3OC(C)=O)[C@@H]2O)c1	none (no result: AmpC nodet inh, Prx2 Sm inh, AmpC det inh)
Cc1cc(-c2cc(C)c(O)c(C(C)(C)C)c2)cc(C(C)(C)C)c1O	LT uptake inh 2.5µM
COc1ccc(-c2nc(CS(=O)CC(=O)NCc3cccnc3)c(C)o2)cc1 (stereo not given)	AmpC nodet inh 3.2µM[single pt active]
COc1cc(C)c(S(=O)(=O)NCc2ccc3c(c2)OCO3)cc1C	AmpC nodet inh 3.2µM[single pt active], LT uptake inh inconclusive
CC(=O)c1ccc(OCC(O)CN2CCOCC2)cc1 (stereo not given)	AmpC nodet inh 4µM[single pt active]
CSc1nc(-c2ccco2)nn1C(=O)c1ccc(C)cc1	AmpC nodet inh 4µM[single pt active], LT uptake inh inconclusive
CC(C)NC(=O)N1CC2(CCN(C(=O)c3cccn3C)CC2)C1	LT uptake inh inconclusive
CCOc1ccc(NC(=O)c2nnn(CC(=O)Nc3ccccc3OC)c2N)cc1	none
CO[C@@H]1/C=C\CC(=O)N[C@@H](C)C(=O)OC[C@H](NS(=O)(=O)c2ccc(C)cc2)[C@H](C)/C=C\CC(=O)OC[C@H]1C	none (no result: AmpC nodet inh, Prx2 Sm inh, AmpC det inh)
COc1ccc(-c2cc(C(F)(F)F)nc(S(=O)(=O)CCC(=O)N3CCOCC3)n2)cc1	LT uptake inh inconclusive
c1csc(Cc2nc(-c3ccc(-n4cccc4)cc3)no2)c1	AmpC nodet inh 13µM

Bioassay records as filed in PubChem.
